Source: paper PMC9838217, “Structure of SALL4 zinc finger domain reveals link between AT-rich DNA binding and Okihiro syndrome”
Where a chain is given by its changes, count along the chain named.

Each sequence was assayed against T1, SALL4 ZFC4 R900W (HT-SELEX) (Mus musculus, UniProt Q8BX22 870-940, R900W) (assay: HT-SELEX; high values mean tight binding). Conditions: protein: recombinant; vector His6-GST; dsDNA, one strand shown.
T1 sequence: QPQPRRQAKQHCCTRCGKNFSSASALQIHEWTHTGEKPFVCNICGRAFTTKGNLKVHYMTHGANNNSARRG
Method in brief: (§1)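 Purified recombinant mouse SALL4 zinc finger cluster 4 (residues 870–940, 1 µg) was incubated with library DNA (1.5 µg first cycle, 200 ng later) in 100 µl buffer (10 mM Tris–HCl pH 7.5, 50 mM NaCl, poly(dI-dC), DTT) for 10 min at room temperature. Ni2+ bead-captured complexes were washed, PCR-amplified and reselected for up to 6 cycles, in triplicate, then MiSeq-sequenced and scanned for 6-mers. Binding signal is each canonical k-mer's read fraction as fold change versus the initial random library.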

Sequence | binding signal [fold-change vs cycle 0]
AGCCGC | 0.0699 ± 0.00939
CGATGC | 0.312 ± 0.0118
ATCGGC | 0.223 ± 0.00552
CAGGCA | 0.348 ± 0.0149
CATGGC | 0.357 ± 0.0224
GCCCCC | 0.107 ± 0.0111
GACGCA | 0.263 ± 0.0079
CTGCGA | 0.28 ± 0.0255
CGTGCC | 0.121 ± 0.0106
CGCAAG | 0.289 ± 0.0102
CCACCG | 0.209 ± 0.0206
GCGCTA | 0.156 ± 0.0119
GGCGCA | 0.0622 ± 0.0107
ACGCCG | 0.0708 ± 0.0067
AGGCGA | 0.276 ± 0.00793
ACCGCT | 0.31 ± 0.02
GCAGGC | 0.124 ± 0.00995
GCGCAA | 0.123 ± 0.00425
GAAGTA | 1.6 ± 0.0945
GCATTA | 1.09 ± 0.0461

Sequence | binding signal [fold-change vs cycle 0]
GTGCGA | 0.265 ± 0.00784
CAATAG | 1.34 ± 0.0439
CCGCCC | 0.0662 ± 0.0114
AGTGCG | 0.276 ± 0.0168
CCGCGA | 0.102 ± 0.00288
CTGGGC | 0.152 ± 0.021
CCCTCG | 0.278 ± 0.0226
CTCGGC | 0.127 ± 0.0136
CCGCGG | 0.0426 ± 0.00565
CGCCAA | 0.185 ± 0.0197
CTCCGC | 0.169 ± 0.0169
CCCCAG | 0.289 ± 0.0372
ACGTCG | 0.298 ± 0.0109
AGGCCA | 0.313 ± 0.0175
CGCCGA | 0.0711 ± 0.00229
GCGGGA | 0.149 ± 0.0162
TGCCCA | 0.29 ± 0.00772
AGTGGC | 0.299 ± 0.0198
CTTCGC | 0.34 ± 0.0357
GCCCAA | 0.245 ± 0.0152

Each sequence was assayed against T2, SALL4 ZFC4 G921D (HT-SELEX) (Mus musculus, UniProt Q8BX22 870-940, G921D) (assay: HT-SELEX; high values mean tight binding). Conditions: protein: recombinant; vector His6-GST; dsDNA, one strand shown.
T2 sequence: T1 sequence with W31R, G52D
Method in brief: as §1

Sequence | binding signal [fold-change vs cycle 0]
AGCCGC | 0.174 ± 0.0601
CGATGC | 0.454 ± 0.0801
ATCGGC | 0.362 ± 0.0707
CAGGCA | 0.477 ± 0.0613
CATGGC | 0.495 ± 0.0505
GCCCCC | 0.213 ± 0.0572
GACGCA | 0.386 ± 0.0647
CTGCGA | 0.404 ± 0.0745
CGTGCC | 0.246 ± 0.0768
CGCAAG | 0.411 ± 0.0549
CCACCG | 0.322 ± 0.0675
GCGCTA | 0.291 ± 0.093
GGCGCA | 0.16 ± 0.0742
ACGCCG | 0.183 ± 0.0752
AGGCGA | 0.438 ± 0.0693
ACCGCT | 0.44 ± 0.0953
GCAGGC | 0.24 ± 0.0592
GCGCAA | 0.249 ± 0.0828
GAAGTA | 1.43 ± 0.121
GCATTA | 1.15 ± 0.019

Sequence | binding signal [fold-change vs cycle 0]
GTGCGA | 0.4 ± 0.0639
CAATAG | 1.31 ± 0.0578
CCGCCC | 0.164 ± 0.0742
AGTGCG | 0.407 ± 0.068
CCGCGA | 0.221 ± 0.0689
CTGGGC | 0.273 ± 0.0783
CCCTCG | 0.388 ± 0.0906
CTCGGC | 0.231 ± 0.0599
CCGCGG | 0.128 ± 0.0621
CGCCAA | 0.316 ± 0.0834
CTCCGC | 0.271 ± 0.0458
CCCCAG | 0.38 ± 0.0427
ACGTCG | 0.438 ± 0.0515
AGGCCA | 0.446 ± 0.0657
CGCCGA | 0.179 ± 0.0757
GCGGGA | 0.256 ± 0.0688
TGCCCA | 0.437 ± 0.0679
AGTGGC | 0.455 ± 0.0604
CTTCGC | 0.455 ± 0.0772
GCCCAA | 0.387 ± 0.0671
